This is a sample that favours compounds with a hit; in the whole collection about 1.1% have one here.
PTHR1 ag: PTHR1 (human) receptor agonism; Q03431; HEK293 GP2 PTHR1 cells, GloSensor cAMP luminescence, 1 h; AID 743266; Potency, µM (highest dose often 115 µM), without a hit: at the highest dose activation, most hits filed as activators; 410,000 tested, 0.075% active; note: potency is the fitted concentration of half-maximal effect; nearly all actives have a fitted effect of over 55% in size
Target sequence (Q03431 whole entry, looked up): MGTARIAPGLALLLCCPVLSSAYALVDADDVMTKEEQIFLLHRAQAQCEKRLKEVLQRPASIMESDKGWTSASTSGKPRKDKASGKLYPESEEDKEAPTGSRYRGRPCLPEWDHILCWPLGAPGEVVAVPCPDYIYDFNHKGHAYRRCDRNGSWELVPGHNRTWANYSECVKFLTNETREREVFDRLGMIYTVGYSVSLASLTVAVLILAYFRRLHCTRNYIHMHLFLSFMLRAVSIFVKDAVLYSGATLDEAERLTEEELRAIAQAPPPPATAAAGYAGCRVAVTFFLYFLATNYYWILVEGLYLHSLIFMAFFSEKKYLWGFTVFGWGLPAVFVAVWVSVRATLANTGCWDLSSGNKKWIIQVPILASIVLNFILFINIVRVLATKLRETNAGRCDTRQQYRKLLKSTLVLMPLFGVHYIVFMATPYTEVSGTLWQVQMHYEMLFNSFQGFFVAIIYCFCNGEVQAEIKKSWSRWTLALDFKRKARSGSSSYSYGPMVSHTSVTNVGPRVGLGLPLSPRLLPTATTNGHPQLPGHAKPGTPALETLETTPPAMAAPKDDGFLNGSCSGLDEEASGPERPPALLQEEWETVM
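HEK-293-derived GP2 cells expressing PTHR1 and a GloSensor cAMP reporter, 3,000/well, plated overnight, given luciferin plus IBMX (each 0.5 mM as added) for 1 h at 37 °C, then compound for 1 h at 37 °C. Luminescence was read after 15 min at room temperature.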
p53 reactivation: mutant p53 re-activation in reporter cells; H1299 p53-A138V BP100-luciferase reporter, luminescence, 24 h; Potency, µM (highest dose often 92.2 µM), for the others: at the top dose activity change, positive = activation, usual class: activators; 320,000 tested, 0.063% active; note: potency is the fitted concentration of half-maximal effect; % of control where 0% means no effect; nearly all actives have a fitted effect of over 45% in size
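p53-null H1299 cells stably carrying temperature-sensitive p53-A138V and a BP100-luciferase reporter were pinned with compounds (4-point, 1:5 series) and held 24 hrs at 37 deg C. Luminescence was read 10 min after detection reagent.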
BRCA1 expr act: increases BRCA1 expression; Potency, µM (titrated, usually from 46.1 µM), inactives show top-dose activation, actives largely listed as activators; MCF7-BRCA1-FFLuc reporter, luminescence, 48 h; response scale: scaled: vehicle 0%, 10 µM genistein 100%; 380,000 tested, 1.1% active; note: potency is the fitted concentration of half-maximal effect; nearly all actives have a fitted effect of over 80% in size
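First, MCF7-BRCA1-FFLuc cells (2000/well) attach for 2 h; next, compounds are pin-added and incubated 48 h at 37 °C; finally, luciferase reagent is added and luminescence read after 15 min.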
RGS4 inhibitor: human RGS4 inhibition | Transcreener GDP fluorescence polarization, RGS4-accelerated GTP hydrolysis | Potency, µM (doses to about 114 µM), without a hit: at the top dose activity change, negative = inhibition, hits mostly inhibitors | 390,000 tested, 0.039% active | AID 504845; note: potency is the fitted concentration of half-maximal effect; % is set by controls: 0 for no effect and ±100 for the full control effect; nearly all actives have a fitted effect of over 75% in size
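MLSMR compounds (23 nl, pin-transferred) preincubated 10 min at room temperature with a 500nM (2x) first reagent, then RGS4 at 900nM (2x) plus Transcreener GDP mix added; fluorescence polarization (620/688 nm) read before and after 90 min at 30 °C.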
LDHA block: LDHA (human) enzyme inhibition; activity change, % (values are at about 110 or 230 µM); 480,000 tested, 0.15% active; P00338; purified LDHA, NADH/diaphorase-resazurin fluorescence; hits give low values; in the data active = activity change below about -30%; inconclusive = mostly about -25% to -30%;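 note: plate controls were DMSO wells for no effect and wells without enzyme for full effect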
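LDH5 2 nM; NADH 0.06 mM, pyruvate 0.2 mM; 200 mM Tris pH 7.4, EDTA, Tween-20; 5 min RT. Detection: diaphorase 0.133 mg/mL + resazurin 37 µM, fluorescence ex540/em590 at 0 and 20 min; normalized to enzyme-free and DMSO wells.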
Starred values were filed as active, the others as inactive; i = inactive; ? = inconclusive; . = not tested or not shown; [ ] = another dose, or the depositor's remark. Unless noted, calls come from the whole dose curve; as a rule, active = well fitted curve in the direction sought with a large enough effect; inconclusive = small, poorly fitted or top-dose-only effect, or another doubt; inactive = no such curve, though single readings can be large; an effect the other way counts as inactive or inconclusive.

SMILES	PTHR1 ag	p53 reactivation	BRCA1 expr act	RGS4 inhibitor	LDHA block
Cc1ccc(C(=O)NC2(C(F)(F)F)C(=O)Nc3c2c(=O)[nH]c(=O)n3Cc2ccco2)cc1 (configuration not stated)	.	.	.	.	6
Clc1ccc(/C=N/N2CCCCC2)cc1	-12%	7%	43%	-2%	-13
O=C(Nc1ccc2c(c1)Cc1ccccc1-2)c1cccnc1	-17%	3%	2.8µM*	10%[56.9 µM]	-1
Cc1cc(C)nc(NC(c2cccs2)c2c(NC(=O)c3ccco3)sc(C)c2C)n1 (configuration not stated)	.	.	.	.	8
O=C(/C=C/c1ccc2c(c1)OCO2)c1ccccn1	-35%	32µM*	67%	?	5
CCc1nnsc1C(=O)N(C)Cc1ccc(Cl)c(Cl)c1	.	.	.	.	-14
Cc1nn(-c2ccccc2)c(/N=C/c2ccc(O)cc2)c1-c1ccccc1	-21%	?	5.6µM*	-53%	-5
Cc1nn(C)c(C)c1CNCc1ccnc(N2CCOCC2)c1	.	.	.	.	-1
Cc1cc(-c2cc(C(=O)O)c3ccccc3n2)cc(C)c1C	.	.	.	.	1
CN1CCN(/N=C/c2ccc(OCc3ccccc3)cc2)CC1	-47%	14%	7.9µM*	10%	-6
O=C(COc1cccnc1[N+](=O)[O-])Nc1cc(Cl)ccc1Cl	-4%	?	11µM*	3%	-5
COC(=O)c1ccn(Cc2ccccc2Cl)n1	i	17%	13µM*	-23%	-3
N/C(=N\OC(=O)Cc1ccc(Cl)cc1)c1ccccn1	-19%[57.5 µM]	19%	10µM*	-10%	-6
Cc1cc(Cl)ccc1OCc1nnc(-c2ccccc2C)o1	-33%	11%	10µM*	18%	-6
CCOc1cc(/C=C/C(=O)c2ccc(Cl)c(Cl)c2)ccc1O	.	.	.	.	2
O=C(/C=C/Nc1ccccc1)c1ccc(Oc2ncccn2)cc1	-5%[57.5 µM]	?	3.5µM*	-17%	2
Cc1ccc(C)c(OCc2cc(C(=O)N3CCOCC3)no2)c1	-19%	?	18µM*	?	0
CCOC(=O)C1CCCN(C(=O)CCc2nnc(-c3ccc(C(C)=O)s3)o2)C1 (configuration not stated)	-19%	?	13µM*	-17%[56.9 µM]	-3
COCc1nnc(NC(=O)COc2ccc3c(c2)OCO3)s1	i	12%	5%	?	-3
CC(=O)c1cccc(OCc2cc(C(=O)NCCC3=CCCCC3)no2)c1	-5%	19%	3.2µM*	7%	-4
Clc1ccc(-c2ccc(CNCC3CCNCC3)o2)c(Cl)c1	.	.	.	.	12
O=C(NCc1coc(-c2cccs2)n1)c1cc(Cl)cc(Cl)c1	.	.	.	.	13
C=CCOc1cccc2[nH]c(C(=O)O)cc12	.	.	.	.	10
CCOC(=O)c1sc(-c2ccc(OC)cc2)cc1N	-5%[57.5 µM]	?	?	4%	-2
O=C(/C=C/c1cccs1)NCc1ccccc1	-9%	2%	14µM*	-6%	-10
SMILES	PTHR1 ag	p53 reactivation	BRCA1 expr act	RGS4 inhibitor	LDHA block
CC(C)C(=O)Nc1ccc2oc(-c3cc(F)c(F)cc3Cl)nc2c1	i	?	2.8µM*	-10%	-5
CNc1nnc(-c2cc3cc(Cl)ccc3oc2=O)s1	-23%[57.5 µM]	27%	10µM*	?	-6
Fc1ccccc1CSc1nnc(-c2ccccc2)o1	-13%[57.5 µM]	?	4µM*	-34%	0
O=C(/C=C/c1ccccc1Cl)Nc1ccc2c(c1)C(=O)NC2=O	28%	-3%	35%	-48%	-46*
O=C(/C=C/C=C/c1ccco1)c1ccc(N2CCOCC2)cc1	.	.	.	.	3
CCc1nnc(NC(=O)c2cc(C)oc2C)s1	-60%	5%	5.6µM*	-9%	-2
COc1ccc(-c2cc(C(=O)N3CCCCC3)c3cccc(C)c3n2)cc1	.	.	.	.	8
O=C(Nc1cc([N+](=O)[O-])ccc1O)c1ccc2c(c1)C(=O)N(Cc1ccco1)C2=O	?	-2%	-11%	?	-56*
C[C@H](NC(=O)C(=O)Nc1ccc2cc[nH]c2c1)c1ccccc1	.	.	.	.	-3
O=C(O)CCC(=O)N1N=C(c2ccco2)CC1c1ccc2nccnc2c1 (configuration not stated)	.	.	.	.	-2
COc1ccc(-c2coc3cc(OC)ccc3c2=O)cc1	-39%	.	2.8µM*	-14%	-3
Cc1nnc(SCC(=O)Nc2ccc(S(N)(=O)=O)cc2)n(N)c1=O	i	-5%	-27%	9%	-39*
CCOc1ccc(NC(=O)c2ccc3nccnc3c2)cc1	i	16%	70%	-3%	-3
COc1cccc(-c2nc3ccc(C(=O)N4CCCC(O)C4)cc3o2)c1 (configuration not stated)	-36%	?	3.2µM*	20%	-2
CCOc1ccc(N2C(=O)c3ccccc3NC2(C)CC)cc1 (configuration not stated)	-35%	?	3.5µM*	0%	-7
COc1ccc(CN(C)[C@H]2C[C@H]3c4[nH]c5ccccc5c4CCN3C[C@H]2[C@H](C)O)cc1	-7%	.	-29%	.	-30*
O=C(OC1CCOC1=O)c1ccccc1Sc1ccc(C(F)(F)F)cc1[N+](=O)[O-] (configuration not stated)	.	.	.	.	9
Nc1nc(COc2ccc3ccccc3c2)cs1	-21%[57.5 µM]	.	6.3µM*	28%	-3
COc1ccccc1C(=O)Nc1nnc(-c2ccccc2)s1	-37%	?	-2%	3%	-10
CC(=O)Nc1cc(NC(C)=O)c(N=Nc2ccccc2)cc1C	i	-1%	3.5µM*	11%	-7
COc1ccc(C2=NOC(Cn3nc(C(=O)O)cc3-c3ccccc3)C2)cc1 (configuration not stated)	14%	4%	16%	-3%	-2
CCCCN(Cc1ccccc1)c1ccc(NS(=O)(=O)c2ccc(CC)cc2)cc1C(=O)O	.	.	.	.	2
COc1ccc(NC(=O)CN2CCC(C)CC2)c([N+](=O)[O-])c1	-12%	?	62%	1%	-2
CCCn1c(CN(C)Cc2ccccc2)nc2c1c(=O)n(C)c(=O)n2C	-11%[57.5 µM]	-6%	-75%	-18%[56.9 µM]	-2
Cc1ccc(-c2cc(Nc3cccc(C(=O)N(C)Cc4ccccc4)c3)ncn2)cc1	.	.	.	.	7
SMILES	PTHR1 ag	p53 reactivation	BRCA1 expr act	RGS4 inhibitor	LDHA block
COc1ccc2cc(C3=CCCCC3)ncc2c1	-95%	?	2.8µM*	-17%	0
Cc1cc(C)n(-c2nnc(NC34CC5CC(CC(C5)C3)C4)nn2)n1	-52%	?	2.5µM*	?	-2
CN(C(=O)CSc1nnc(-c2ccccc2F)o1)c1ccccc1	i	4%	11µM*	16%	-4
CN(c1ccccc1)c1nc2ccsc2c(=O)s1	-9%[57.5 µM]	?	10µM*	3%	-4
C/C(=N/NC(=O)c1ccco1)c1ccc(NC(=O)c2ccc(F)cc2)cc1	-21%	?	7.1µM*	-16%	-5
Cc1ccc(C(=O)Nc2nc3ccccc3s2)s1	-25%[57.5 µM]	3%	-4%	?	-4

Screens as filed in PubChem BioAssay.
